In all, about 81,000 sequences were measured (“one-hybrid fitness for binding parS DNA”: median about -0.17, highest 2% from about 0.51 on). This excerpt belongs to a sample that is enriched for the highest values.
B1: Caulobacter ParB omega fusion; a variant is named by its letters at X, in order, B8GW30 (parent)
chain: MESVVVGEPGMSEGRRGLGRGLSALLGEVDAAPAQAPGEQLGGSREAPIEILQRNPDQPRRTFREEDLEDLSNSIREKGVLQPILVRPSPDTAGEYQIVAGERAWRAAQRAGLKTVPIMVRELDDLAVLEIGIIENVQRADLNVLEEALSYKVLMEKFERTQENIAQTIGKSXSHVANXMRLLXLPDEVQSYLVSGELTAXHARAIAAAADPVALAKQIIEGGLSVRETEALARKAPNLSAGKSKGGRPPRVKDTDTQALESDLSSVLGLDVSIDHRGSTGTLTITYATLEQLDDLCNRLTRGI

Variants of: B1
Assay: one-hybrid fitness for binding parS DNA (scaled: cognate 1, non-cognate 0); higher = stronger binding
Conditions: with parS DNA site
Procedure, shortened: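 On M9-minus-histidine containing 0.1 mM IPTG and 5 mM 3-AT, E. coli USO cells with a HIS3 reporter, site 19 bp from the promoter, grew 48 hours at 37°C to select Caulobacter ParB libraries randomised at four specificity codons. Plasmids from before and after were Illumina-sequenced, with three replicate libraries pooled and variants under 10 reads left out. Fitness is the log change in variant-to-wild-type read ratio, rescaled against cognate and non-cognate.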

Variant	one-hybrid fitness for binding parS DNA
LQQY	≤ 0.2
RMNP	≤ 0.2
RMYS	1.01
RMYN	0.47
RMYH	0.234
RMNH	0.287
RMNS	0.911
AHEC	≤ 0.2
EPSR	≤ 0.2
TPDV	≤ 0.2
PQMC	≤ 0.2
RNTP	≤ 0.2
RNTC	0.865
RNTY	0.368
RNTT	0.746
RNTK	≤ 0.2
RNTD	≤ 0.2
RNTS	0.964
RNTR	≤ 0.2
RNTH	≤ 0.2
RNTG	0.908
RNTM	0.233
RNTN	0.357
NCAN	≤ 0.2

Variant	one-hybrid fitness for binding parS DNA
MWTR	≤ 0.2
DRQW	≤ 0.2
ADQL	≤ 0.2
NGAG	≤ 0.2
HAPM	≤ 0.2
HNLP	≤ 0.2
SYAS	≤ 0.2
DFNG	≤ 0.2
RFNG	1
RFDD	≤ 0.2
RFDG	0.814
NFNG	≤ 0.2
AFDG	≤ 0.2
LMSV	≤ 0.2
AAST	≤ 0.2
SSPQ	≤ 0.2
THVR	≤ 0.2
DHYT	≤ 0.2
GFSS	≤ 0.2
RYKT	0.708
RYKH	≤ 0.2
RYKN	0.394
RYVR	≤ 0.2
RYVK	≤ 0.2

Variant	one-hybrid fitness for binding parS DNA
RYVT	0.716
HYNK	≤ 0.2
QWNN	≤ 0.2
PIAM	≤ 0.2
LLNT	≤ 0.2
MIIT	≤ 0.2
IARP	≤ 0.2
RGVW	≤ 0.2
RRVM	≤ 0.2
RRDM	≤ 0.2
RCKN	0.463
RCKM	0.402
RRNM	0.656
RRKN	0.84
RRVN	0.268
RCNM	0.349
RRKD	≤ 0.2
RRKP	0.338
RRKS	0.684
RRKM	0.802
IVNW	≤ 0.2
TART	≤ 0.2
ACQS	≤ 0.2
MKRG	≤ 0.2

Variant	one-hybrid fitness for binding parS DNA
RCKH	≤ 0.2
RRKH	0.623
RRVH	≤ 0.2
RCRM	0.365
RRRM	0.762
RRYM	0.206
RRVS	0.708
RRVP	≤ 0.2
RRVD	≤ 0.2
GKVS	≤ 0.2
NRQG	≤ 0.2
ATIC	≤ 0.2
YVNR	≤ 0.2
QQAI	≤ 0.2
NVWA	≤ 0.2
RVHA	0.552
RVSA	0.581
PVSA	≤ 0.2
RVWA	0.616
RVPA	0.324
RVIA	0.522
PVHA	≤ 0.2
SVIA	≤ 0.2
DVWA	≤ 0.2

Variant	one-hybrid fitness for binding parS DNA
TLSH	≤ 0.2
DKSV	≤ 0.2
GGQR	≤ 0.2
GCKT	≤ 0.2
HKHC	≤ 0.2
EMRS	≤ 0.2
QDPW	≤ 0.2
NVYA	≤ 0.2
RVNA	0.602
RVQA	0.597
RVMA	0.545
DVMA	≤ 0.2
RVYA	0.64
EVQA	≤ 0.2
RVEA	0.483
NVNA	≤ 0.2
PVNA	≤ 0.2
NVQA	≤ 0.2
FHNR	≤ 0.2
KHET	≤ 0.2
LGQH	≤ 0.2
KKTT	≤ 0.2
TGPM	≤ 0.2
PPMA	≤ 0.2

Variant	one-hybrid fitness for binding parS DNA
WVPV	≤ 0.2
GEND	≤ 0.2
TSEH	≤ 0.2
CVLA	≤ 0.2
RVRA	0.689
NVDA	≤ 0.2
NVRA	≤ 0.2
RVDA	0.556
PVGA	≤ 0.2
NVLA	≤ 0.2
RVGA	0.565
DVGA	≤ 0.2
DVRA	≤ 0.2
RVLA	0.565
EWRT	≤ 0.2
LSNV	≤ 0.2
LQAW	≤ 0.2
ESFC	≤ 0.2
WPSS	≤ 0.2
KRVW	≤ 0.2
IRFN	≤ 0.2
FLDR	≤ 0.2
MLTT	≤ 0.2
YVRR	≤ 0.2

Variant	one-hybrid fitness for binding parS DNA
RCPV	≤ 0.2
RVCA	0.608
NVCA	≤ 0.2
KMLT	≤ 0.2
WVPC	≤ 0.2
CYWL	≤ 0.2
QPKK	≤ 0.2
VRCA	≤ 0.2
RHVQ	≤ 0.2
RHKC	0.858
RHKQ	≤ 0.2
RHVC	0.773
RHVR	≤ 0.2
RHKM	0.358
SHAT	≤ 0.2
DRYP	≤ 0.2
IQCS	≤ 0.2
TYDM	≤ 0.2
RGVS	0.516
RGKD	≤ 0.2
RGKY	0.436
RGVP	≤ 0.2
RGKT	0.712
RGKN	0.369

Variant	one-hybrid fitness for binding parS DNA
RGKS	0.927
RGVT	0.33
RGVN	≤ 0.2
LSNY	≤ 0.2
WVRY	≤ 0.2
MIPI	≤ 0.2
GELY	≤ 0.2
GYSK	≤ 0.2
QACE	≤ 0.2
NCKN	≤ 0.2
VNAS	≤ 0.2
NRKA	≤ 0.2
RRVA	0.78
RRKA	0.532
NRVA	≤ 0.2
DRKA	≤ 0.2
YMAC	≤ 0.2
EHCS	≤ 0.2
RYQP	≤ 0.2
RYLK	≤ 0.2
RYHC	0.949
RYQC	0.898
RYHR	≤ 0.2
RYSK	≤ 0.2

Variant	one-hybrid fitness for binding parS DNA
RYQN	0.318
RYLR	≤ 0.2
RYHY	0.423
RYSC	0.929
RYLC	0.955
RYSF	≤ 0.2
SLCV	≤ 0.2
CHLH	≤ 0.2
CAHG	≤ 0.2
MLWF	0.204
KWCS	≤ 0.2
VPGF	≤ 0.2
PGPY	≤ 0.2
ELLG	≤ 0.2
NRNN	≤ 0.2
TSHR	≤ 0.2
SYEV	≤ 0.2
RYCF	≤ 0.2
RYYQ	≤ 0.2
RYCC	0.903
RYRC	0.798
RYWC	0.887
RYYR	≤ 0.2
RYCR	≤ 0.2

Variant	one-hybrid fitness for binding parS DNA
RYYC	0.975
RYWF	0.258
RYWR	≤ 0.2
RYRK	≤ 0.2
RYRM	0.328
QPAG	≤ 0.2
WKQT	≤ 0.2
SDLQ	≤ 0.2
CPED	≤ 0.2
GWLY	≤ 0.2
RYGC	0.914
RYGH	≤ 0.2
RYGP	≤ 0.2
DNPV	≤ 0.2
NFCG	≤ 0.2
DFHG	≤ 0.2
RFHG	0.974
SFCG	≤ 0.2
DFYG	≤ 0.2
DFRG	≤ 0.2
NFYG	≤ 0.2
NFRG	≤ 0.2
RFRG	0.992
RFYG	0.899

Variant	one-hybrid fitness for binding parS DNA
NFHG	≤ 0.2
RFCG	0.895
QYLK	≤ 0.2
ALTP	≤ 0.2
ELKN	≤ 0.2
VNHC	≤ 0.2
DHWC	≤ 0.2
FRFT	≤ 0.2
TDKR	≤ 0.2
FTYC	≤ 0.2
QQPP	≤ 0.2
WLFI	≤ 0.2
AEPL	≤ 0.2
NFGG	≤ 0.2
RFLG	0.891
RFLH	0.217
RFGD	≤ 0.2
DFLG	≤ 0.2
RFGG	0.918
QKFT	≤ 0.2
TIPM	≤ 0.2
DRFA	≤ 0.2
NRAA	≤ 0.2
DRAA	≤ 0.2

Variant	one-hybrid fitness for binding parS DNA
RRFA	0.806
NRFA	≤ 0.2
RRAA	0.724
RAFI	≤ 0.2
DPVD	≤ 0.2
RHKD	≤ 0.2
RHKH	0.248
RHVH	≤ 0.2
RHVP	≤ 0.2
RHKG	0.879
RHVG	0.847
QEEC	≤ 0.2
PYTA	≤ 0.2
QTGF	≤ 0.2
RWLY	0.266
RWRQ	≤ 0.2
RWRY	0.494
RWNN	0.355
RWLG	0.685
RWNP	≤ 0.2
RWHP	≤ 0.2
RWNG	0.797
RWHG	0.754
RWHH	≤ 0.2

Variant	one-hybrid fitness for binding parS DNA
RWLF	≤ 0.2
RWRG	0.881
DKAC	≤ 0.2
PMRT	≤ 0.2
CRCT	≤ 0.2
TSLF	≤ 0.2
MEYL	≤ 0.2
QCLV	≤ 0.2
EWYS	≤ 0.2
RWGM	≤ 0.2
RWGF	≤ 0.2
RWYF	≤ 0.2
RWSR	≤ 0.2
RWYG	0.714
RWGG	0.63
RWIG	0.569
RWSG	0.769
RWIF	≤ 0.2
RWPG	0.406
RWSQ	≤ 0.2
RWYM	≤ 0.2

From a collection of fitness landscapes (doi:10.1016/j.celrep.2020.107928)
